Experimental data: PubChem BioAssay
“And” between values parts separate entries of the source, which are not always exact repeats. Equal entries are not always repeated. Values without a mark were called inactive. The source made the active and inactive calls.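 Rule for the calls, unless noted: active = mean inhibition above 46.68%, the untreated control wells mean plus 3 SD; inactive = the rest.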

Each compound was assayed against Nuclear receptor coactivator 3 (Homo sapiens) (UniProt Q9Y6Q9) (assay: SRC3 coactivator transcriptional activity inhibitors, confirmation, cell-based, luminescence, quadruplicate (AID 588792;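 active = mean inhibition over 43.08%, the solvent-only control mean plus 3 SD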;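 note: 0% = DMSO treated cells and 100% = gossypol at 36 µM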)). Settings: HEK293 GAL4-SRC3 luciferase reporter, at 3.6 µM, hits give high values.
Nuclear receptor coactivator 3 (Homo sapiens), sequence (Q9Y6Q9 whole entry, looked up, the tested form may be a part): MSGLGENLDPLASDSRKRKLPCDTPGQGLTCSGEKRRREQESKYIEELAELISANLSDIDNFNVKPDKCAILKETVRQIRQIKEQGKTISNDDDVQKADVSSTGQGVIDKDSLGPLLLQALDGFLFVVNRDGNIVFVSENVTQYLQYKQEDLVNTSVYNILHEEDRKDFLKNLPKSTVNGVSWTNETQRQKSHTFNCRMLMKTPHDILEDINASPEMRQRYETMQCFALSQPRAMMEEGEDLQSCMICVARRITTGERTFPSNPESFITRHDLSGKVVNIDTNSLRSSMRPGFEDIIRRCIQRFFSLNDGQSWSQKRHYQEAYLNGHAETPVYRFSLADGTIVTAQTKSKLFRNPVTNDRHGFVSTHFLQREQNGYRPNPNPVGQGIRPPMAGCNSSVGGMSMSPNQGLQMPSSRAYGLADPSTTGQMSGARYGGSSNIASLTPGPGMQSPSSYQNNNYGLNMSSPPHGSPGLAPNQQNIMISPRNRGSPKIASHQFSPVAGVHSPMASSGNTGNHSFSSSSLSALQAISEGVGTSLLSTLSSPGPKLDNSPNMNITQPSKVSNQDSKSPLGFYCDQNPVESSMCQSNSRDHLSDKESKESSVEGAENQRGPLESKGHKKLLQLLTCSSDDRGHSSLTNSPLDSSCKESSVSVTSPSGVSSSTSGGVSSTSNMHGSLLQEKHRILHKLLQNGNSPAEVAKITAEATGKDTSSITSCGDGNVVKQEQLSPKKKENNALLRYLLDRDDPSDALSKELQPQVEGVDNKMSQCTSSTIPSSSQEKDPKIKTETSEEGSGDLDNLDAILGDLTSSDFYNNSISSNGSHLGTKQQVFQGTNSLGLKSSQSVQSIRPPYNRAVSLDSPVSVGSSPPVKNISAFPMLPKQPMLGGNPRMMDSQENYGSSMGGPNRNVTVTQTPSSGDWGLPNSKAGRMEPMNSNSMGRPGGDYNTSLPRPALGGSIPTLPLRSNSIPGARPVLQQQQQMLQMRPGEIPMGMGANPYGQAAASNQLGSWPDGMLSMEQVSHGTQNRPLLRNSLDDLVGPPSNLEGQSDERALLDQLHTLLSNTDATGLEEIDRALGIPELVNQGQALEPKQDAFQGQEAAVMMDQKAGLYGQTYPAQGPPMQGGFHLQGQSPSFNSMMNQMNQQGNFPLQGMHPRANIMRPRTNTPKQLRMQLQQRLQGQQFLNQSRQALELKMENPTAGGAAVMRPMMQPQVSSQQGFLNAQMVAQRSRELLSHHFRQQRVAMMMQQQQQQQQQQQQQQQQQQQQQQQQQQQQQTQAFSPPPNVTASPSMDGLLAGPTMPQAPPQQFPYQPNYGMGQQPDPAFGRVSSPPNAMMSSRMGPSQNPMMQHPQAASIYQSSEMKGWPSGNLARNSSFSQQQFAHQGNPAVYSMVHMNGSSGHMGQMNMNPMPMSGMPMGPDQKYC

Row | SMILES | inhibition
1 | CC(C)(O)/C=C/C(=O)C(C)(O)C1C(O)CC2(C)C3CC=C4C(C=C(O)C(=O)C4(C)C)C3(C)C(=O)CC12C (stereo unspecified) | 70.1% (active)
2 | CN1C2CCC1/C(=C/c1ccccn1)C(=O)/C2=C\c1ccccn1 | -0.02%
3 | CNC(=O)c1cccn(Cc2ccc(C(F)(F)F)cc2)c1=O | 30.3%

What follows are compounds tested on transactivating tegument protein VP16 (Human herpesvirus 1), Gal4-VP16 luciferase reporter (assay: VP16 transactivation inhibitors, counter-screen for SRC3 inhibitor project, cell-based, luminescence, high throughput (AID 588794; in the data active = inhibition above about 30%)). Settings: mammalian cells, VP16-driven luciferase reporter luminescence; at 3.6 µM; hits give high values.

Row | SMILES | inhibition
4 | C[C@H]1CCC/C=C/[C@@H]2C[C@H](O)C[C@H]2[C@@H](O)/C=C/C(=O)O1 | 77.3% (active)
5 | COC(=O)C1=C(c2ccc(-c3ccccc3)c(F)c2)C[C@@H]2CC[C@H]1N2C(=O)N1CCCCC1 | 39% (active)
6 | CC(C)c1oc(=O)cc2c1[C@@H](O)[C@H]1OC(=O)[C@@]3(C)C[C@@H](O)[C@@H](O)[C@@]2(C)C13 (stereo partly specified) | 67.4% (active)
7 | COC(=O)c1ccc(NC(=O)CSc2nc3ccc(N4C(=O)C5C6C=CC(C6)C5C4=O)cc3s2)cc1 (stereo unspecified) | -0.23%
8 | CC1CCC/C=C/C2CC(O)CC2C(O)/C=C/C(=O)O1 (stereo unspecified) | 75% (active)
9 | C1=NCCc2c1[nH]c1ccccc21 | -13.4%
10 | CC(=O)OC1C2(CC3N4C(=O)C5(CO)SSC4(CC31O)C(=O)N5C)OC(C)C(C)(C)C2=O (stereo unspecified) | 94.1% (active)
11 | COc1cc2nc(CN3CC=C(c4ccccc4)CC3)[nH]c(=O)c2cc1OC | 39.7% (active)
12 | c1ccc(-c2[nH]c(-c3ccccc3)[n+](CC3CO3)c2-c2ccccc2)cc1 (stereo unspecified) | -0.66%
13 | C[C@H]1CCC/C=C/[C@@H]2C[C@H](O)C[C@H]2[C@H](O)/C=C/C(=O)O1 | 76.2% (active) and 77.2% (active)
14 | COc1ccc(CN2Cc3cnnn3-c3ccccc3C2C#N)cc1 (stereo unspecified) | 56.2% (active)
15 | COC(=O)C[C@]1(C(=O)OC)CN(C#N)N(c2ccc(Cl)cc2)C12c1ccccc1-c1ccccc12 | 63.2% (active)
16 | CCCOC(=O)c1ccc(-[n+]2c(-c3ccccc3)cc(-c3ccccc3)cc2-c2ccccc2)cc1 | 65.5% (active)
17 | CC(C)(O)/C=C/C(=O)C(C)(O)C1C(O)CC2(C)C3CC=C4C(C=C(O)C(=O)C4(C)C)C3(C)C(=O)CC12C (stereo unspecified) | 74% (active)
18 | CN1C2CCC1/C(=C/c1ccccn1)C(=O)/C2=C\c1ccccn1 | 80.8% (active)
19 | CNC(=O)c1cccn(Cc2ccc(C(F)(F)F)cc2)c1=O | -34.3%

Each compound was assayed against Nuclear receptor coactivator 1 (Homo sapiens) (UniProt Q15788) (assay: SRC1 coactivator transcriptional activity inhibitors, confirmation, cell-based, luminescence, quadruplicate (AID 588820;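 note: 0% = DMSO wells and 100% = gossypol 36 µM treated wells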)). Settings: HEK293 GAL4-SRC1 luciferase reporter, at 3.6 µM, hits give high values.
Nuclear receptor coactivator 1 (Homo sapiens), sequence (Q15788 whole entry, looked up, the tested form may be a part): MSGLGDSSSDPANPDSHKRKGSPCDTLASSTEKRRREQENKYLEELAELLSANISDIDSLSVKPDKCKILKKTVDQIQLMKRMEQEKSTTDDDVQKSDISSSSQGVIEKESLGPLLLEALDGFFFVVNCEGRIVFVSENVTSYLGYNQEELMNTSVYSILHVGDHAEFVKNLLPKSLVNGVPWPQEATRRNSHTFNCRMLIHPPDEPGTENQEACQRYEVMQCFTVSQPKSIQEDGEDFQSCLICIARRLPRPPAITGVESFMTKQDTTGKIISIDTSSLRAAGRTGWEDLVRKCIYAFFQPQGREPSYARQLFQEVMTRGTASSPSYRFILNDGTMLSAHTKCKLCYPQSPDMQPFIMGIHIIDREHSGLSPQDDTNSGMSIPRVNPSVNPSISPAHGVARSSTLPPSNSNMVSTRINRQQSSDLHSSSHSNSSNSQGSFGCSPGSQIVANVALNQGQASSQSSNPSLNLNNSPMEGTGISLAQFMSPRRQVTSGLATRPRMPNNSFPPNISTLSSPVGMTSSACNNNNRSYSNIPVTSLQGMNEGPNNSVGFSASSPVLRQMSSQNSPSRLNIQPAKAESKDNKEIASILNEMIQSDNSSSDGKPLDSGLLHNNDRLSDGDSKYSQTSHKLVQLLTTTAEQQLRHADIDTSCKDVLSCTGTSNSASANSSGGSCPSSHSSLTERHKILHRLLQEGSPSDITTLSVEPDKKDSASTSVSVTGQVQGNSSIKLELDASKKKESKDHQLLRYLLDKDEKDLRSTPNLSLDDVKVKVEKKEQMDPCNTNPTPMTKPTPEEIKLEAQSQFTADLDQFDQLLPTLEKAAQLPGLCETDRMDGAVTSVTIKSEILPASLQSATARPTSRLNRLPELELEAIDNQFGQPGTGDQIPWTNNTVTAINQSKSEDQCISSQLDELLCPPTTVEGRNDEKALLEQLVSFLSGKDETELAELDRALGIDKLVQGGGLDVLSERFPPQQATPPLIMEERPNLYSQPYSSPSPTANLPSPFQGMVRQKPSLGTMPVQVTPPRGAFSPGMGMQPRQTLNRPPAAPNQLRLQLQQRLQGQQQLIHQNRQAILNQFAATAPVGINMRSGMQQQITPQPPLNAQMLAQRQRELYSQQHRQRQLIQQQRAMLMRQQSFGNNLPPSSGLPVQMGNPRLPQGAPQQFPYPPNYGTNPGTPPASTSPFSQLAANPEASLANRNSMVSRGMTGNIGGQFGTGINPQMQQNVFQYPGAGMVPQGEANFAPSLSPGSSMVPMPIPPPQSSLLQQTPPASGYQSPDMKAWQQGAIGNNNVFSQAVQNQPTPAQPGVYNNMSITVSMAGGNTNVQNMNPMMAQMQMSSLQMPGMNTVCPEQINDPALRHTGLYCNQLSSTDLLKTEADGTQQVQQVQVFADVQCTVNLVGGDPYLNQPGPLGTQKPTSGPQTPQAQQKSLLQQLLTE

Row | SMILES | inhibition
20 | CC(=NNC(=S)N1CC2CCC(CC2)C1)c1nccs1 | 62.2% (active)
21 | CC(=CCOc1ccc2ccc(=O)oc2c1)C1=CC(=O)C(C)(C)O1 | 17.3%
22 | O=c1[nH]c2ccccc2n1C1CCN(C(c2cc3ccccc3o2)c2nnnn2-c2ccc3c(c2)OCCO3)CC1 (stereo unspecified) | -27.1%
23 | CCN(CC)C(=O)c1ccc(NC(=O)c2ccc(-n3cncn3)c([N+](=O)[O-])c2)cc1 | -2.4%
24 | CCCCn1nnnc1C(CCSC)N1CCC(n2c(=O)[nH]c3ccccc32)CC1 (stereo unspecified) | -63.4%
25 | O=C(c1cn(Cc2ccccc2F)c2ncccc12)C(F)(F)F | -9.15%
26 | CN1CCN(c2cc(N3CCCCCC3)c(F)cc2[N+](=O)[O-])CC1 | -15.1%
27 | COC(=O)C1=C(c2ccc(-c3ccccc3)c(F)c2)C[C@@H]2CC[C@H]1N2C(=O)N1CCOCC1 | 2.48%
28 | Cc1cccc(C)c1-n1nnnc1C(c1cccs1)N1CCC2(CC1)C(=O)NCN2c1ccccc1 (stereo unspecified) | 22.3%
29 | CCN(CC)C(=O)c1ccc(NC(=O)c2cccc(S(=O)(=O)N3CCN(Cc4ccccc4)CC3)c2)cc1 | -1.69%
30 | CCC(c1nnnn1Cc1ccccc1)N1CCC(n2c(=O)[nH]c3ccccc32)CC1 (stereo unspecified) | -50.1%
31 | O=c1[nH]c2ccccc2n1C1CCN(C(c2cccs2)c2nnnn2-c2ccc3c(c2)OCCO3)CC1 (stereo unspecified) | -26.2%
32 | COc1ccc(-n2nnnc2C(CCSC)N2CCC(n3c(=O)[nH]c4ccccc43)CC2)cc1 (stereo unspecified) | -13.8%
33 | CCC(C)(C)n1nnnc1CN1CCC(n2c(C)nc3cc(C(F)(F)F)ccc32)CC1 | 17.3%
34 | CCC(c1nnnn1-c1ccc2c(c1)OCCO2)N1CCC(n2c(=O)[nH]c3ccccc32)CC1 (stereo unspecified) | -22%
35 | C[C@H]1CCC[C@H](O)CCCCCc2cc(O)cc(O)c2C(=O)O1 | -4.86%
36 | Cc1cccc(-n2c(C)nc3ccccc3c2=O)c1C | 2%
37 | COc1ccc(C(c2nnnn2Cc2ccccc2)N2CCC(n3c(=O)[nH]c4ccccc43)CC2)cc1 (stereo unspecified) | -42.8%
38 | CN1CCN(c2cccc3c2C(=O)c2ccccc2C3=O)CC1 | 20.1%
39 | COc1ccc(-n2nnnc2C(c2cccc(OC)c2OC)N2CCC(n3c(=O)[nH]c4ccccc43)CC2)cc1 (stereo unspecified) | -18.7%
40 | COc1ccc(-n2nnnc2C(c2cccs2)N2CCC(n3c(=O)[nH]c4ccccc43)CC2)cc1 (stereo unspecified) | -25.6%
41 | COc1ccc(-n2nnnc2C(c2ccccc2)N2CCC(n3c(=O)[nH]c4ccccc43)CC2)cc1 (stereo unspecified) | -22.4%
